Assay outcomes: PubChem, National Center for Advancing Translational Sciences (NCATS)
D1 antag: blocks dopamine activation of the human D1 receptor. actives 3.2% (n = 360,000). activity change, negative = inhibition, % at 10 µM. HEK293 TREx D1 cells, calcium flux, dopamine EC80; stronger effect = lower value; in the data active = activity change below about -30%
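Kinetic fluorescence of a calcium dye serves as the read-out. D1-expressing Hek293 Trex cells, induced overnight at 30 C, are exposed to compound for 180 s before an EC80 dopamine addition, then read 180 s further.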
D1 ag: activates the human D1 dopamine receptor | actives 1% (n = 360,000) | activation, % at 2 µM | HEK293 T-REx D1 cells, calcium flux, agonist mode; in the data active = activation above about 30%
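Agonism was scored from calcium flux recorded over 180 s (1 read/s) after pintool compound addition, following a 10-cycle baseline. Cells were inducible force-coupled HEK293 TREx D1, plated overnight at 30 C and loaded with no-wash calcium dye.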
DRD3 antagonist: D3 dopamine receptor (human) antagonism | P35462 | D3R cells, DiscoveRx beta-arrestin luminescence, antagonist mode; stronger effect = lower value | max response, negative = inhibition, % | actives 2.5% (n = 360,000); in the data active = max response below about -50%; inconclusive = no clear call, values can overlap the other calls
Target sequence (P35462 whole entry, looked up): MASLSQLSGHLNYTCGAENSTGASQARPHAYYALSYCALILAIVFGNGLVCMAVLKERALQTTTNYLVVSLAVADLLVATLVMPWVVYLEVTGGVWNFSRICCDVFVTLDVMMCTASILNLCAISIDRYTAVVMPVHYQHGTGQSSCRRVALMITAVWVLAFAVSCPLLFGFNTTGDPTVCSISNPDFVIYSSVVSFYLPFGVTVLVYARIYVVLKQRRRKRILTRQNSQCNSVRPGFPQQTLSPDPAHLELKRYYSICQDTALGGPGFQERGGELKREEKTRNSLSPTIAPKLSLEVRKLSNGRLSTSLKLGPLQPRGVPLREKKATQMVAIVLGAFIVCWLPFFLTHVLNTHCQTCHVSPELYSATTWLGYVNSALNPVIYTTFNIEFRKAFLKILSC
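Cells expressing the human receptor were seeded at 1500 cells/well, incubated overnight at 37 degrees C in 5% CO2, then exposed to library compounds with dopamine controls for 90 minutes at 37 degrees C before luminescent detection.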
D1 PAM: potentiators of human D1 dopamine receptor; P21728; HEK293 TREx D1 cells, calcium flux, dopamine EC20 potentiation; potentiation, % at 10 µM; actives 0.036% (n = 360,000); AID 504651; in the data active = potentiation above about 30%
D3 ag: agonists of human D3 dopamine receptor; AID 652048; actives 0.58% (n = 410,000); D3R DiscoveRx beta-arrestin cells, luminescence, 90 min; max activation, %; in the data active = max activation above about 30%
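Agonist mode: compounds and dopamine controls were applied to plated cells for 90 min at 37 degrees C after an overnight attachment at 1500 cells/well. Luminescent read-out followed 30 - 60 minutes at room temperature with DiscoveRx detection reagent.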
Each line names hits and unclear results; the compound was inactive in the other large screens; ! = not confirmed by another sample. Shown are actives, neighbours in structure and some others; about 6.1% of the full set was active somewhere.

CNc1nc(N)nc(-c2cc(Cl)ccc2OC)n1	D1 antag -30, DRD3 antagonist inconclusive
CCSc1ncc(Cl)c(C(=O)N(Cc2ccc(N(C)C)cc2)Cc2ccco2)n1	none (no result: DRD3 antagonist)
O=C(Nc1nc(-c2ccc(F)cc2)cs1)C1CCN(C(=O)c2ccc(F)cc2)CC1	D1 antag -40
CCOc1cccc2cc(-c3nc4sc5c(c4c(=O)[nH]3)CCC(C(C)(C)C)C5)c(=O)oc12 (stereo unspecified)	none (no result: DRD3 antagonist)
O=C(c1ccco1)N1CCN(C2CN(C3CCCC3)S(=O)(=O)C2)CC1 (stereo unspecified)	none (no result: D1 antag, D1 ag, D1 PAM)
O=C(c1cc(-c2ccc(Cl)cc2)n[nH]1)N1CCN(S(=O)(=O)c2ccc(Br)s2)CC1	none (no result: DRD3 antagonist)
CCOC(=O)c1c(-c2ccccc2)csc1NC(=O)c1nc(SCC)ncc1Cl	none (no result: DRD3 antagonist)
COc1ccc(NS(=O)(=O)c2ccc3oc(Nc4ccc5c(c4)OCCO5)nc3c2)cc1	DRD3 antagonist -56
Cc1[nH]c2ccccc2c1C(=O)CN1C(=O)C(=O)N(CCC2=CCCCC2)C1=O	D1 antag -32
CC(C)c1cccc(C(C)C)c1NS(=O)(=O)c1cccs1	D1 antag -31 (no result: DRD3 antagonist)
CCCCCCCCCCCCCCCC(=O)O[C@@H]1CC(C)=C(/C=C/C(C)=C/C=C/C(C)=C/C=C/C=C(C)/C=C/C=C(C)/C=C/C2=C(C)C[C@@H](OC(=O)CCCCCCCCCCCCCCC)CC2(C)C)C(C)(C)C1	none (no result: D1 antag, D1 ag, DRD3 antagonist, D1 PAM)
CCc1ccc(NC(=O)CC2C(=O)OCCN2CC)cc1 (stereo unspecified)	D1 antag -75 (no result: DRD3 antagonist)
O=C(C1CCCCC1)N1CCCC(c2nc3c(nnn3Cc3ccccc3)c(=O)[nH]2)C1 (stereo unspecified)	DRD3 antagonist -108
O=C(NC(=S)N1CCCCC1)c1cccnc1	D1 antag -33.9
COc1ccc(-c2cc(=O)oc3cc(OCC(=O)NCCCn4ccnc4)ccc23)cc1	none
CCCNC(=O)Cn1nc(-c2ccc(C)c(C)c2)c2cnc3ccc(F)cc3c21	none (no result: DRD3 antagonist)
O=[N+]([O-])c1ccc(NC(=S)NCc2ccc(F)cc2)cc1	D1 antag -35, DRD3 antagonist inconclusive
CCOC(=O)C1=C(Cn2cnc3ccccc32)NC(=O)NC1c1ccc(Cl)cc1 (stereo unspecified)	D3 ag 31.6
O=C(NN1C(=O)C2C3C=CC(O3)C2C1=O)c1cccc(O)c1 (stereo unspecified)	D1 antag -80
COc1ccc(/C(O)=C2/C(=O)C(=O)N(Cc3cccnc3)C2c2ccncc2)cc1F (stereo unspecified)	DRD3 antagonist -136
COc1ccc(CNS(=O)(=O)CCNCCc2ccccc2)cc1	none (no result: D1 antag, D1 ag, D1 PAM)
CC(C)CSc1ccccc1NC(=O)c1sc2nc(-c3ccncc3)ccc2c1N	D1 antag -31 (no result: DRD3 antagonist)
CCOc1ccc(-n2cc(-c3ccccc3)c3c(N4CCN(c5ccccc5OC)CC4)ncnc32)cc1	D1 antag -31.9 (no result: DRD3 antagonist)
CCC(=O)OC1=C(C(C)=O)N(Cc2ccccc2)S(=O)(=O)c2ccccc21	none (no result: DRD3 antagonist)
CCOc1ccc(/C=C/c2nc(C#N)c(N3CCCCC3)o2)cc1	none (no result: DRD3 antagonist)
CC(=O)c1ccc(N2CCN(C(=O)Nc3ccc(C)cc3)CC2)cc1	D1 antag -40!
COc1cc(/C=C(/C(=O)c2cccs2)c2nc3ccccc3[nH]2)cc(OC)c1O	DRD3 antagonist -99.9
Cc1ccc(C)c(C(=O)CN2C3=NCCCN3c3ccccc32)c1	none
CCc1ccc(-n2c(=O)c3cccnc3n2CC(=O)NCc2ccc(C)cc2)cc1	none (no result: DRD3 antagonist)
CCOC(=O)c1oc2ccc(CNCCO)c(Cl)c2c1C	DRD3 antagonist -53.9
CCN(CC)c1ccc(NC(=O)c2cnn(-c3ccccc3)c2-n2cccc2)c(C)c1	none (no result: DRD3 antagonist)
COc1nn(-c2ccccc2)c(=O)c(Cl)c1Cl	DRD3 antagonist -63.5
OC(COc1cccc2ccccc12)CN1CCN(c2ccccc2)CC1 (stereo unspecified)	DRD3 antagonist -54, D3 ag 35
Nc1nonc1-n1nnc(C(=O)N/N=C/c2ccc(F)cc2)c1-c1ccc2c(c1)OCO2	none
CCCCC/C=C\C/C=C\CCCCCCCC(=O)NC(C)c1ccccc1 (stereo unspecified)	none (no result: D1 antag, D1 ag, DRD3 antagonist, D1 PAM)
COc1ccccc1CCNC(=O)Cc1c(C)c2c(O)cc(C)cc2oc1=O	none (no result: DRD3 antagonist)
O=C(Cn1c(=O)oc2cc(S(=O)(=O)N3CCCC3)ccc21)N1CCN(c2ccccc2)CC1	DRD3 antagonist -58
CCN(c1ccccc1)S(=O)(=O)c1ccc(Cl)c(C(=O)NC2CCN(Cc3ccccc3)CC2)c1	DRD3 antagonist inconclusive (no result: D1 antag, D1 ag, D1 PAM)
Cc1ccc(OCc2cc(C(=O)Nc3ccccc3)oc2C)cc1	none
O=C(NN=C(c1ccccc1)c1ccccn1)c1ccccc1	DRD3 antagonist -56 (no result: D1 antag, D1 ag, D1 PAM)
Cc1cccc(CSc2nc3ccncc3n2CC(=O)Nc2cc(C)cc(C)c2)c1	DRD3 antagonist -54.6
CCc1ccccc1NC(=O)Cn1c(C(=O)OC)cc2oc(C)cc21	none (no result: DRD3 antagonist)
N#Cc1ccc(CSCC(=O)O)cc1	none
COc1cc(C=O)ccc1OCCCOc1ccccc1[N+](=O)[O-]	none
CC(C)(C)C(=O)Cn1c(=O)n(CCCCCC(=O)NCc2ccc3c(c2)OCO3)c(=O)c2sccc21	none (no result: DRD3 antagonist)
COc1ccc(CCC(=O)Nc2ccc(C)c(S(=O)(=O)N(C)C)c2)cc1OC	none
CCC(=O)N1CCc2cc(CNC(=O)c3ccccc3C)ccc21	none (no result: DRD3 antagonist)
CCOc1ccc(/C=C/c2nc3ccccc3n2S(=O)(=O)c2cccc(Cl)c2)cc1	none (no result: DRD3 antagonist)
CCCc1cc(F)c(S(=O)(=O)N2CCN(S(=O)(=O)c3ccc4c(c3)OCCO4)CC2)cc1F	none (no result: DRD3 antagonist, D3 ag)
O=C1CC(c2ccccc2)CC(O)=C1C=NCc1ccco1 (stereo unspecified)	DRD3 antagonist -57
O=C(COc1ccc(Br)cc1)Nc1cccc2cccnc12	none (no result: DRD3 antagonist)
CCCCNC(=S)Nc1cc(S(=O)(=O)N2CCCCC2)ccc1C	D1 antag -37
OC(Cn1cncn1)c1ccc(Cl)cc1Cl (stereo unspecified)	none
O=C(NCC(c1ccco1)N1CCCC1)c1ccc(S(=O)(=O)Nc2ccc(F)cc2)cc1 (stereo unspecified)	D1 ag 51 (no result: D1 PAM)
CN(C)S(=O)(=O)c1ccc(C(=O)NCCSc2c(-c3ccc(Br)cc3)[nH]c3ccccc23)cc1	none (no result: DRD3 antagonist)
CCn1cc(S(=O)(=O)c2ccc(OC)cc2)c(=O)c2cc(F)c(N3CCC(C)CC3)cc21	none (no result: DRD3 antagonist)
COc1ccc(-c2noc(CSc3nnc(-c4ccncc4)n3-c3ccc(C)cc3)n2)cc1OC	none (no result: DRD3 antagonist)
COc1cccc(CNC(=O)CCc2c(C)nn(-c3ccc(N4CCCC4)nn3)c2C)c1	D1 antag -40 (no result: DRD3 antagonist)
CCc1nc(-c2ccc(OC)c(OC)c2)cc2cc(OC)c(OC)cc12	D3 ag 36
COc1ccc(C(O)c2nc(-c3ccccc3C)cs2)cc1 (stereo unspecified)	DRD3 antagonist -95 (no result: D1 antag, D1 ag, D1 PAM)
